Only some compounds are listed: those with a hit (about 18% of all), similar ones and a draw of the others.
TGFb SMAD3 inh: qHTS for Inhibitors of TGF-b | HepG2 CAGA-GFP TGF-b/SMAD3 reporter, GFP fluorescence, 18 h; TGF-beta stimulated, 500 pg/mL final | Potency, µM (titrated, usually from 46.1 µM), for the others: at the top dose activity, negative = inhibition, actives largely listed as inhibitors | 410,000 tested, 1.2% active | AID 588855, 2011; further: potency means the concentration at half of the fitted maximal effect; on the % scale 0 is the no-effect control and ±100 the full control effect; nearly all actives have a fitted effect of over 65% in size
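HEPG2 CAGA-GFP reporter cells (1000/well, DMEM with 1% FBS) received compounds, then recombinant TGF-beta at 500 pg/mL final for 18 hours at 37 degrees C. Per-cell GFP summed per well was normalised to unstimulated and stimulated DMSO controls before curve fitting.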
HepG2 tox: qHTS for Inhibitors of TGF-b: Cytotox Counterscreen; Potency, µM (highest dose often 46.1 µM), for inactives: at the top dose activity change, negative = cytotoxicity, actives largely listed as cytotoxic; 410,000 tested, 0.76% active; HepG2 CAGA-GFP viability, ATP luminescence, 18 h; further: potency means the concentration at half of the fitted maximal effect
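CellTiter-Glo luminescence gave cytotoxicity after 18 hours at 37 degrees C. The cells were HepG2 CAGA-GFP in 1% FBS DMEM, stimulated with 500 pg/mL TGF-beta after compound addition. %Activity was normalised to no-cell wells (complete cell-killing) and DMSO (no toxicity), and curves were fitted and classified.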
IL-1B inflam inh: qHTS for Inhibitors of Inflammasome Signaling: IL-1-beta AlphaLISA Primary Screen; THP-1 LPS/ATP IL-1B secretion, AlphaLISA, 16 h; stronger effect = lower value; activity change, % at 57.5 µM; 360,000 tested, 4.7% active; in the data active means activity change below about -50%; inconclusive means mostly about -30% to -49%; further: on the % scale 0 is the no-effect control and ±100 the full control effect
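THP-1 cells pretreated 1 hr with compounds (up to 57.5 uM final), then stimulated with LPS (250 ng/mL final) plus ATP (1.25 mM final); secreted IL-1B measured by AlphaLISA after 16 hr, decreased signal indicating inhibition.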
TDP1 inh: qHTS Assay for Inhibitors of Tyrosyl-DNA Phosphodiesterase (TDP1); Potency, µM (doses to about 130 µM), without a hit: top-dose activity change, negative = inhibition, usual class: inhibitors; recombinant TDP1, AlphaScreen DNA substrate cleavage; Tyrosyl-DNA phosphodiesterase 1 (Homo sapiens), Q9NUW8; 350,000 tested, 0.28% active; AID 485290, 2010; further: potency means the concentration at half of the fitted maximal effect; on the % scale 0 is the no-effect control and ±100 the full control effect; nearly all actives have a fitted effect of over 40% in size
Target sequence (Q9NUW8 whole entry, looked up): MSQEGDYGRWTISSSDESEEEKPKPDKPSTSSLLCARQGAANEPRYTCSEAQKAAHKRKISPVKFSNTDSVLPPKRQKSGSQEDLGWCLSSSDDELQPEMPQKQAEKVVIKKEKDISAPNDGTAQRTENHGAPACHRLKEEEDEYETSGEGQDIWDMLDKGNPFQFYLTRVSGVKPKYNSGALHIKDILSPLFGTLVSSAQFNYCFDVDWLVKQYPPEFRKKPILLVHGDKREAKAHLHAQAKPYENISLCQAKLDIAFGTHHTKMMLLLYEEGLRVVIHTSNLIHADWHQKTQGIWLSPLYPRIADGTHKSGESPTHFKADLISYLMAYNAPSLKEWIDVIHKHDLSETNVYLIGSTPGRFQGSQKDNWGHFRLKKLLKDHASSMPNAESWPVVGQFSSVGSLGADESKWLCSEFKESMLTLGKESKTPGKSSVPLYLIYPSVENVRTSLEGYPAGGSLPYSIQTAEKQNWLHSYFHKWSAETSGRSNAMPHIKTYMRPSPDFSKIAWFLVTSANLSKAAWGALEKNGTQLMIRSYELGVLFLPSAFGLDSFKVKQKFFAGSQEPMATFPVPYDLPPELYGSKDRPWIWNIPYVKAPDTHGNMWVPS
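Enzyme-compound mixtures sat 15 min at room temperature, followed by a 5 min reaction with 15 nM final substrate and 10 min with AlphaScreen beads. Recombinant human Tdp1 was used at 1 nM final.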
TDP1 cell noCPT: qHTS for Inhibitors of human tyrosyl-DNA phosphodiesterase 1 (TDP1): qHTS in cells in absence of CPT; DT40 Tdp1-/- hTDP1 cells, no CPT, ATP luminescence, 48 h; Potency, µM (top dose mostly 46.2 µM), inactives show top-dose activity change, negative = growth inhibition, hits mostly inhibitors; 420,000 tested, 15% active; AID 686978, 2013; further: potency means the concentration at half of the fitted maximal effect; on the % scale 0 is the no-effect control and ±100 the full control effect; nearly all actives have a fitted effect of over 55% in size
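Readout: luminescence from CellTiter-Glo after 30 min in the dark at RT. Cells: DT40 Tdp1-/- with stable hTDP1, 400/well. Exposure: compounds alone, ≥48 hr, 37 °C.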
DT40 TDP1 CPT: qHTS for Inhibitors of human tyrosyl-DNA phosphodiesterase 1 (TDP1): qHTS in cells in presence of CPT; chicken DT40 Tdp1-/-;hTDP1 cells + 20 nM CPT, ATP luminescence, 48 h; Potency, µM (doses to about 46.2 µM), without a hit: at the highest dose activity change, negative = growth inhibition, hits mostly inhibitors; 420,000 tested, 12% active; AID 686979, 2013; further: potency means the concentration at half of the fitted maximal effect; on the % scale 0 is the no-effect control and ±100 the full control effect; nearly all actives have a fitted effect of over 55% in size
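Chicken DT40 Tdp1-/- cells stably complemented with human TDP1 were seeded at 400 cells/well in medium containing 20 nM camptothecin, exposed to pin-transferred compounds, and grown at 37 °C for at least 48 hr. Viability was read as ATP luminescence.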
The depositor's hits bear a star; u = inconclusive; x = no result given. Unless noted, the call rests on the fitted dose curve; in most records, active means well fitted curve in the direction sought with a large enough effect; inconclusive means small, poorly fitted or top-dose-only effect, or another doubt; inactive means no such curve, though single readings can be large; an effect the other way counts as inactive or inconclusive.

SMILES	TGFb SMAD3 inh	HepG2 tox	IL-1B inflam inh	TDP1 inh	TDP1 cell noCPT	DT40 TDP1 CPT
O=C(Nc1ccc(Br)cc1)c1ccc(F)c(S(=O)(=O)NC2CCCCCC2)c1	u	-81.8%	x	5.2%	1.64µM*	2.91µM*
Cc1ccc(NC(=O)CSc2nc3ccccc3c3nc4ccccc4n23)cc1	-5.5%	2.0%	43.7	8.8%	0.581µM*	0.651µM*
COc1ccc(C(CC(=O)Nc2ccc(F)c(Cl)c2)N2Cc3ccccc3C2=O)cc1OC (stereo not drawn)	u	-34.7%	x	2.8%	14.6µM*	u
COCCn1c(SCc2ccccc2F)nc2ccccc2c1=O	13.8%	-0.4%	13.3	-1.2%	u	u
C[C@H](O)C#Cc1cnc2c(c1)C(=O)N([C@H](C)CO)C[C@@H](C)[C@@H](CN(C)Cc1ccc(-c3ccccc3)cc1)O2	u	-51.3%	-107.9*	x	1.3µM*	u
COc1ccc(N2CC(C(=O)NNC(=O)c3ccc(Br)cc3)CC2=O)c(OC)c1 (stereo not drawn)	10.7%	10.8%	2.3	x	8.3%	4.5%
NC(=O)c1ccccc1N1CCCCC1	-5.3%	-17.9%	32.5	5.1%	u	u
CCOc1ccccc1CNC(=O)C(C)n1nc(C)c2c(C)n(-c3ccccc3)nc2c1=O (stereo not drawn)	-19.4%	-19.7%	-3.4	3.3%	u	23.1µM*
CN(C)CCCOC(=O)c1ccccc1Cl	1.3%	6.9%	3.5	2.0%	-22.2%	21.5%
COc1cc2c(cc1OC)C(CNC(=O)C=Cc1cc(OC)c(OC)c(OC)c1)C2 (stereo not drawn)	14.0%	2.4%	-13.4	x	18.4µM*	u
COc1ccc(C(=O)Nc2ccccc2N2CCOCC2)cc1S(=O)(=O)N1CCOCC1	-11.5%	-13.1%	-0.5	2.1%	u	u
CC(C)C(=O)NNC(=O)CSc1nnc(-c2ccccc2)c(-c2ccccc2)n1	7.1%	9.4%	16.5	5.1%	-10.1%	-14.9%
CCOc1ccc(CN(C)C(=O)c2ccc(S(=O)(=O)N(C)c3ccccc3OC)cc2)cc1	u	-44.2%	-24.3	2.1%	10.3µM*	u
COC(=O)c1ccc(CSc2nc(C)nc3sc(C)c(C)c23)o1	13.3%	-1.5%	38.0	-1.0%	10.3µM*	14.6µM*
CC(C)C[C@@H](CN=[N+]=[N-])N1CCN(Cc2ccccc2)CCC1=O	-6.2%	-8.3%	-7.0	x	u	u
COc1ccc(/C=C/C(=O)NC(=S)NNC(=O)c2cccs2)cc1	-30.6%	-20.4%	63.9	10.7%	4.61µM*	6.51µM*
O=C(CCCN1C(=O)C(c2ccccc2)Oc2cccnc21)NCc1ccccc1F (stereo not drawn)	2.6%	-14.5%	-22.4	1.3%	u	16.4µM*
COc1ccccc1C1C=C(c2ccc(C(C)C)cc2)Nc2nnnn21 (stereo not drawn)	-0.3%	3.6%	x	3.8%	u	u
CCCCNCCOCCOc1ccccc1-c1ccccc1	36.8%	-23.5%	u	-2.8%	29.1µM*	23.1µM*
CSc1ccc(CCNC(=O)CCc2c(C)nc3cc(-c4ccccc4)nn3c2C)cc1	-12.7%	-5.3%	x	1.2%	-23.8%	-22.5%
CCOc1ccc2[nH]c(=O)c(CN(Cc3nnnn3Cc3ccco3)C3CCCCC3)cc2c1	-25.5%	2.0%	-19.9	x	11.6µM*	u
O=C(O)c1cc(-c2ccc(/C=N/N3C(=O)C4C5C=CC(CC5)C4C3=O)o2)ccc1Cl (stereo not drawn)	-8.6%	-1.3%	-1.5	x	0.7%	1.5%
COCCCNC(=O)N1[C@H](c2cccs2)[C@@H](C)C(=O)[C@@H](C)[C@@H]1c1cccs1	-7.2%	-19.3%	x	0.0%	-24.9%	u
CCCCOC(=O)c1ccc(Nc2nnc(-n3nc(C)cc3C)c3ccccc23)cc1	-4.8%	-10.0%	x	1.2%	u	u
C/C(=N\NS(=O)(=O)c1c(C)cc(C)cc1C)c1ccncc1	1.1%	4.5%	55.7	3.5%	-15.7%	-22.9%
SMILES	TGFb SMAD3 inh	HepG2 tox	IL-1B inflam inh	TDP1 inh	TDP1 cell noCPT	DT40 TDP1 CPT
Cc1ccccc1-n1c(SCc2csc(Nc3ccccc3)n2)nnc1-c1cccnc1	u	-31.0%	-23.4	5.3%	13µM*	11.6µM*
O=C(/C=C/c1ccco1)NC(=S)Nc1ccccc1O	-14.8%	-26.3%	-18.6	1.2%	18.4µM*	u
CCOc1ccc(S(=O)(=O)NNS(=O)(=O)c2ccc(C)cc2C)cc1	-5.6%	-1.6%	-4.2	4.3%	3.2%	11.4%
O=C(O)CC/C(=N/NC(=O)c1cccs1)c1ccccc1	-2.1%	-1.3%	24.6	2.6%	5.2%	-2.8%
COc1cc(/C=C/C(=O)N2CCCC2)cc(OC)c1OC	7.5%	2.6%	0.0	2.4%	3.2%	9.2%
O=C(CSc1ncc(CO)n1Cc1ccccc1)Nc1nc2ccccc2s1	-10.6%	-25.0%	x	7.7%	16.4µM*	20.6µM*
Cc1cc(C(=O)COC(=O)c2ccc(N)c([N+](=O)[O-])c2)c(C)n1-c1ccc2c(c1)OCO2	-19.9%	-2.4%	0.0	5.6%	5.8µM*	9.2µM*
Cn1cccc1C(=O)N1CCC2(CC1)CN(c1ccccn1)C2	x	x	x	x	u	-19.8%
Cc1cc2ncc(-c3ccccc3)nc2cc1C	-19.5%	-12.1%	22.7	-12.2%	u	-12.9%
CCc1c(C(=O)NC(C)C2CCCO2)csc1C (stereo not drawn)	-4.5%	0.9%	-0.2	-1.9%	-3.2%	-5.1%
COc1ccc(-c2csc3ncnc(N4CCN(c5ccccc5)CC4)c23)cc1	u	-15.6%	-22.1	3.2%	u	u
C[C@H](CO)N1C[C@H](C)[C@@H](CN(C)C(=O)Nc2ccc(C(F)(F)F)cc2)Oc2c(NC(=O)C3CCCCC3)cccc2C1=O	u	-23.8%	-57.8*	0.3%	u	u

From PubChem BioAssay
